This excerpt belongs to a sample that is enriched for hits.
FBPA Giardia inh: Giardia lamblia aldolase inhibition; A8B2U2; purified Giardia FBPA; Potency, µM (titrated, usually from 59.6 µM), inactives show top-dose activity, negative = inhibition, usual class: inhibitors; 0.71% of 290,000 active; AID 2451; also: potency is read from the fitted curve at half-maximal effect; % is scaled to controls: 0 for no effect and ±100 for the full control effect; nearly all actives have a fitted effect of over 55% in size
Target sequence (A8B2U2 whole entry, looked up): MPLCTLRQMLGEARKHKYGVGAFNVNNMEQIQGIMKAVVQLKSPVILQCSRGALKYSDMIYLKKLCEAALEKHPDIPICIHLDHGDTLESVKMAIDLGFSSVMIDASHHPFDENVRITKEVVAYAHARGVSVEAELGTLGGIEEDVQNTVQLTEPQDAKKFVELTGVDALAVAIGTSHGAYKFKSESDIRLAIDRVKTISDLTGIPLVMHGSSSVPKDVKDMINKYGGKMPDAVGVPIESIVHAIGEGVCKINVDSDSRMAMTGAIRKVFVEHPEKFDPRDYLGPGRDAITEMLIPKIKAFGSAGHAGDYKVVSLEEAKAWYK
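40 nM FBPA preincubated 10 min at RT with compound (up to 57.5 uM final), then substrate plus GAPDH/TPI/NAD/arsenate coupling and diaphorase/resazurin added. Fluorescence read after 20 min at RT, 525/598 nm.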
Shiga toxin inh: Shiga toxin inhibition; 9.2% of 290,000 active; Vero cells, Shiga toxin protein synthesis inhibition reporter; inhibition, % at 38.7 µM; in the data active = inhibition mostly above about 28%, no sharp cut-off; inactive = mostly below about 43%; also: 0% is about no effect
Sm TGR block: inhibitors of Schistosoma mansoni thioredoxin glutathione reductase; AID 485364; purified TGR, DTNB reduction, TNB absorbance 405 nm; Potency, µM (series often up to 114 µM), for inactives: at the highest dose activity change, negative = inhibition, usual class: inhibitors; 3% of 360,000 active; Q962Y6; also: potency is read from the fitted curve at half-maximal effect; % is scaled to controls: 0 for no effect and ±100 for the full control effect; nearly all actives have a fitted effect of over 60% in size
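First, TGR (20 nM dispensed) and NADPH were mixed with compound. Second, a 15 min room-temperature incubation followed. Third, further NADPH and then DTNB were added to start the reaction. Finally, TNB absorbance was monitored kinetically.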
TbPYK inhibitor: T. brucei pyruvate kinase inhibition. Q57TT1. TbPYK enzyme, Kinase-Glo Plus ATP luminescence, 45 min. Potency, µM (titrated, usually from 76.8 µM), inactives show at the top dose activity, negative = inhibition, usual class: inhibitors. 0.12% of 410,000 active. AID 624173; also: potency is read from the fitted curve at half-maximal effect; % is scaled to controls: 0 for no effect and ±100 for the full control effect; nearly all actives have a fitted effect of over 50% in size
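T. brucei PYK with substrate was exposed to pin-transferred compounds across a concentration series, then started with 130 uM ADP (final). After 45 min at room temperature, Kinase-Glo Plus luminescence was read, normalized and curve-fitted.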
CHX counter: affects cycloheximide protein synthesis inhibition readout, counter-screen; cell reporter, cycloheximide protein synthesis inhibition counterscreen; max response, %; 12% of 300,000 active; AID 2314; in the data active = max response mostly above about 13%, no sharp cut-off; inactive = mostly below about 14%; also: read at 38.3 µM for the half of the compounds with a filed dose; 0% is about no effect
LmPK inhibitor: blocks Leishmania mexicana pyruvate kinase activity | Q27686 | purified LmPK, Kinase-Glo ATP luminescence, 1 h | Potency, µM (highest dose often 57.5 µM), for inactives: top-dose activity change, negative = inhibition, actives largely listed as inhibitors | 0.37% of 290,000 active | AID 1721; also: potency is read from the fitted curve at half-maximal effect; % is scaled to controls: 0 for no effect and ±100 for the full control effect
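0.1 nM LmPK, 0.5 mM PEP, 0.1 mM ADP; 50 mM imidazole pH 7.2, 7 mM MgCl2, 50 mM KCl; 1 h RT. Kinase-Glo luminescence readout, normalized to no-enzyme (full inhibition) and uninhibited wells.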
An asterisk follows results filed as active; ? = inconclusive; nt = no result given; [ ] = another dose, or the depositor's remark. Unless noted, calls follow the shape of the dose curve; as a rule, active = well fitted curve in the direction sought with a large enough effect; inconclusive = small, poorly fitted or top-dose-only effect, or another doubt; inactive = no such curve, though single readings can be large; an effect the other way counts as inactive or inconclusive.

SMILES	FBPA Giardia inh	Shiga toxin inh	Sm TGR block	TbPYK inhibitor	CHX counter	LmPK inhibitor
O=C(C[n+]1ccncc1)c1ccccc1	-18%	nt	35µM*	-20%	-3	1%
O=S(=O)(CCSc1nc2ccccc2s1)c1nc2ccccc2s1	-9%	15	0.1µM*	1%	14	6%
O=C(CNc1cccc(S(=O)(=O)N2CCOCC2)c1)N1CCc2ccccc21	1%	45*	5%	0%	10*	3%
O=C(Nc1ccc(Cl)cc1)N1CC1	nt	nt	nt	-6%	nt	nt
CC1CN=C(Nc2ccc(F)cc2)S1 (centres undefined)	9%	-1	-5%	-7%	-1	1%
COc1c(/C=N/NS(=O)(=O)c2ccc(C)cc2)c(CCN(C)C(C)=O)cc2c1OCO2	-2%	13	70%	-2%	-1	2%
Cc1nc2ccc3nc(NC(=O)c4ccc5c(c4)OCCO5)sc3c2s1	5%	-13	-4%	-3%	12*	-3%
O=C(CCl)c1ccc2c(c1)CCN2C(=O)C1CCCCC1	-9%	-4	1.3µM*	-3%	13	1%
CCOc1ccc(OCC)c(NS(=O)(=O)c2cc(-c3cc(C)no3)ccc2C)c1	nt	nt	10%	-1%[15.4 µM]	nt	nt
COCC(=O)N(C)C[C@H]1N[C@@](C)(C(=O)OC)[C@H]2C(=O)N(C)C(=O)[C@@H]12	nt	nt	nt	4%	nt	nt
O=C(N/N=C/c1cccn1-c1cccc(C(=O)O)c1)Nc1ccccc1	7%	52*	-4%	6%	31*	5%
CCOc1ccc(CN2C(=O)c3ccccc3Sc3ccc(C(=O)OC)cc32)cc1	nt	nt	1%	-5%	nt	nt
CC1CN(CCCOc2ccccc2[N+](=O)[O-])CC(C)O1 (centres undefined)	?	4	10%	6%	3	0%
C[C@H]1COC2=C1C(=O)C(=O)c1c2ccc2c1CCCC2(C)C	?	59*	4µM*	-4%	26*	0%
COc1ccc(N=C(C)C2=C(O)c3ccccc3C2=O)cc1	-4%	115*	-10%	-6%	58*	-27%
COc1ccc(N=N/C(C(C)=O)=C(/C)O)cc1	6%	35	4%	4%	20	-3%
O=C(O)c1ccccc1-c1ccccc1C(=O)NCc1ccco1	15%	-2	50µM*	-7%	0	3%
CC(C)(C)NC(=O)c1oc2ccccc2c1NC(=O)c1ccc(F)cc1	nt	nt	6%	-2%	nt	nt
Cc1ccc(-c2nc3sc(CCNC(=O)c4ccc(F)c(F)c4)c(C)n3n2)cc1	nt	nt	1%	5%	nt	nt
CCCCn1c(O)c(C(C)=Nc2ccc(OCC)cc2)c(=O)[nH]c1=O	-11%	15	8%	2%	-2	1%
CC1=C(C(=O)OC2CCCC2)C(c2ccccc2Cl)CC(=O)N1 (centres undefined)	nt	nt	-3%	-3%	nt	nt
CCc1ccc(NC(=O)C(=O)NCCc2sc(-c3ccc(C)cc3)nc2C)cc1	nt	nt	12%	1%	nt	nt
COc1ccc2sc(NC(=O)CC(C)C)nc2c1	0%	94*	-1%	-9%	39*	0%
Cc1noc(C)c1-c1nc(NCc2ccccc2)c2ccccc2n1	-9%	nt	nt	nt	nt	nt
COCCCNCCCOc1ccc(C)cc1Br	?	-3	-10%	28%	-4	-3%
SMILES	FBPA Giardia inh	Shiga toxin inh	Sm TGR block	TbPYK inhibitor	CHX counter	LmPK inhibitor
COCCCNC(=O)CCCOc1ccccc1	2%	26	4%[11.4 µM]	-7%	31*	15%
CCS(=O)(=O)c1ccc2oc(Nc3cc(Cl)ccc3OC)nc2c1	8%	-16	3%	3%	2	-3%
O=C(NCc1ccco1)c1ccccc1F	0%	14	45µM*	10%	-5	2%
Clc1ccccc1-c1nc(-c2ccc(Br)o2)no1	12%	129*	-7%	-8%	37*	1%
Cc1cnc(NC(=O)c2ccc3c(c2)OCCO3)s1	nt	nt	-9%	-12%	nt	nt
C[C@@]1(O)CCOC(=O)C1	-9%[21.7 µM]	nt	nt	nt	nt	nt
CN(C)S(=O)(=O)c1cccc(-c2cn3ccccc3n2)c1	-1%	21	0%	-8%	20	3%
Cc1cc(Cl)ccc1Oc1ncc(-c2ccc(Cl)cc2)cn1	1%	-8	17%	-2%	-3	1%
Cc1nnc(NC(=O)Nc2cccc(Cl)c2)s1	7%	80*	10%	-11%	51*	-2%
O=c1cc(-c2ccccc2O)oc2c1ccc1ccccc12	4%	nt	nt	nt	nt	nt
Cc1oc(-c2ccc(Cl)cc2)[n+]([O-])c1C	3%	3	50µM*	2%	-2	-4%
Cc1ccc2nc(CCc3nc4ccc(C)cc4[nH]3)[nH]c2c1	0%	-6	1%	0%	-2	-3%
COc1cc(NC(=O)Cc2nn(C)c(=O)c3ccccc23)cc(OC)c1OC	-4%	24	6%	0%	20*	-4%
Cc1ccnc(NCc2ccccc2O)c1	-10%	nt	-6%	5%	14*	4%
NCCCC[C@H](NC(=O)[C@@H]1CCCN1C(=O)[C@H](CO)NC(=O)[C@H](CC(=O)O)NC(=O)CNC(=O)[C@H](CCCN=C(N)N)NC(=O)CN)C(=O)O	-2%	-6	nt	nt	-1	nt
Cc1ccc(CNC(=O)c2ccc([N+](=O)[O-])o2)cc1	-16%	15	35µM*	-1%	-2	2%
Oc1ccc(Cl)c2cccnc12	0%	nt	nt	-6%	nt	nt
O=C(NC(=S)Nc1ccc(Oc2ccc(Cl)cc2)cc1)c1ccccc1	-2%	27	-17%	7%	19*	4%
O=c1cc(-c2ccc(O)cc2)oc2cc(OC3OC(CO)C(O)C(O)C3O)c(C3OC(CO)C(O)C(O)C3O)c(O)c12 (centres undefined)	1%	-3	nt	nt	1	nt
Cc1cccc(C(=O)NC2CCN(CC(=O)Nc3ccccc3Cl)CC2)c1	-8%	-7	-19%	-1%	-1	5%
COc1cc(NC(=O)C/C(C)=N/NC(=O)c2cccs2)c(OC)cc1Cl	-16%	67*	nt	13%	25*	-1%
CCOc1ccc(NC(=O)C(=O)NCCc2csc(-c3ccc(F)cc3)n2)cc1	nt	nt	23%	-1%	nt	nt
CCOC(=O)C1(CCCc2ccccc2)CCN(C(=O)CCn2cnnn2)CC1	-3%	33	16%	-4%	6	0%
O=C(c1ccccc1)c1c2c(cc3sc4ccccc4[n+]13)-c1cccc3cccc-2c13	-10%	38*	-14%	-4%	27*	3%
COC(=O)CNC(=O)C1(CC(C)C)C=CCN1C(=O)c1ccccc1 (centres undefined)	2%	nt	nt	nt	nt	nt
COc1ccc2oc(=O)c(-c3cn4ccc(C)cc4n3)cc2c1	-13%	28	nt	-2%	23*	3%
O=C(Nc1ccc(-c2nnn(CC(=O)N3CCN(C(=O)c4ccco4)CC3)n2)cc1)c1ccccc1F	3%	84*	-1%	nt	51*	4%
COC(=O)CNC(=O)C1(C)C=CCN1C(=O)c1ccccc1 (centres undefined)	5%	94*	-4%	-4%	40*	-2%
C/C(N)=C(/C#N)C(=O)COC(=O)c1cc2c(s1)CCCC2	0%	60*	-2%	-16%	35*	13%
COc1ccc(-n2nc(C(=O)NCC(=O)N3CCN(c4ccccc4)CC3)c3ccccc3c2=O)cc1OC	-1%	43*	0%	-1%	22*	5%
